A selection: hits, their analogues and other compounds. The true share with any hit is near 19%.
Shiga inhibitor: inhibitors of Shiga toxin in Vero cells; Vero cells, Shiga toxin protein synthesis inhibition reporter; inhibition, % at 38.7 µM; actives 9.2% (n = 290,000); AID 2315; in the data active means inhibition mostly above about 28%, no sharp cut-off; inactive means mostly below about 43%; further: 0% is about no effect
SARS PLpro yeast: blocks SARS-CoV papain-like protease in a yeast assay; S. cerevisiae expressing SARS-CoV PLpro, growth rescue; Potency, µM (doses to about 32.9 µM), inactives show at the highest dose activity, positive = growth rescue, usual class: activators; actives 0.19% (n = 330,000); AID 485353; calls by dose curve; further: potency means the concentration at half of the fitted maximal effect; 0% is about no effect; nearly all actives have a fitted effect of over 55% in size
AMA1-RON2 inh: disrupts binding of P. falciparum AMA1 to RON2; Potency, µM (top dose mostly 58.2 µM), inactives show at the highest dose activity change, negative = inhibition, actives largely listed as inhibitors; AID 720542; actives 0.2% (n = 360,000); AlphaScreen AMA1-biotinylated RON2 peptide binding;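 further: potency means the concentration at half of the fitted maximal effect; 0% = vehicle wells and -100% = peptide control; nearly all actives have a fitted effect of over 45% in size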
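AMA1 (3D7) with his tag at 25 nM final met compounds first, then biotinylated RON2 peptide at 25 nM; detection used donor plus acceptor beads, 10 µg/mL apiece, read by AlphaScreen after 30 min at room temperature.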
Pf growth 96h: inhibits malaria parasite growth, 96 h; P. falciparum luciferase reporter growth, 96 h; Potency, µM (doses to about 28.7 µM), without a hit: at the top dose activity change, negative = inhibition, usual class: inhibitors; actives 6.9% (n = 320,000); further: potency means the concentration at half of the fitted maximal effect; on the % scale 0 is the no-effect control and ±100 the full control effect
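Two parasite generations (96 h, 37 C, 5% CO2) of compound exposure in infected erythrocytes (0.05% parasitemia, 2% hematocrit). Luciferase-reporter P. falciparum; decreased luminescence indicates inhibited growth, aimed at apicoplast-acting delayed death.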
CHX counter: counter-screen for Shiga toxin inhibitors: cycloheximide protein synthesis inhibition; cell reporter, cycloheximide protein synthesis inhibition counterscreen; max response, %; actives 12% (n = 300,000); in the data active means max response mostly above about 13%, no sharp cut-off; inactive means mostly below about 14%; further: read at 38.3 µM for the half of the compounds with a filed dose; 0% is about no effect
Pf growth 48h: inhibits P. falciparum growth in the first generation, 48 h | P. falciparum luciferase growth in erythrocytes, 48 h | Potency, µM (highest dose often 28.7 µM), without a hit: top-dose activity change, negative = inhibition, actives largely listed as inhibitors | actives 5.9% (n = 310,000); further: potency means the concentration at half of the fitted maximal effect; on the % scale 0 is the no-effect control and ±100 the full control effect
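Here the parasites carry a stable luciferase gene and grow inside erythrocytes in Albumax-based RPMI medium with compound for one erythrocytic cycle. Activity is scored as loss of luminescent signal.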
Starred values were filed as active, the others as inactive; i = inactive; ? = inconclusive; nt = not tested or not shown; [ ] = dose if it differs, or a comment. Unless noted, the call rests on the fitted dose curve; in most records, active means well fitted curve in the direction sought with a large enough effect; inconclusive means small, poorly fitted or top-dose-only effect, or another doubt; inactive means no such curve, though single readings can be large; an effect the other way counts as inactive or inconclusive.

SMILES | Shiga inhibitor | SARS PLpro yeast | AMA1-RON2 inh | Pf growth 96h | CHX counter | Pf growth 48h
Cc1ccc(S(=O)(=O)c2c(COC(=O)c3ccccc3Cl)c(-c3ccccc3)nn2C)cc1 | -7.8 | -8.4% | 1.2% | 6.57µM* | 7.5 | nt
O=C(c1ccccc1Cl)N1CCN(c2ncccn2)CC1 | nt | nt | 14.2% | nt | nt | nt
O=C(N/N=C/c1cc([N+](=O)[O-])ccc1Cl)c1cc(-c2ccccc2)nc2ccccc12 | -11.0 | 0.4% | 2.8% | ? | 1.4 | ?
Cc1ccc2c(C)c(C(=O)Nc3nnc(C)s3)oc2c1 | 16.1 | 1.2% | 3.8% | nt | -2.3 | 21.3%
O=C(Nc1cnccn1)Nc1cccc(Cl)c1Cl | 16.4 | 1.1% | -5.9% | ? | 26.3* | 11.1%
Cc1ccccc1NC(=O)COC(=O)C1(C)CC1(Cl)Cl (configuration not stated) | 43.0 | -3.7% | -0.5% | 21.5% | 6.9 | 41.0%
O=C1CSC(c2ccc(F)cc2)N1c1nnc(C23CC4CC(CC(C4)C2)C3)s1 (configuration not stated) | -10.5 | -6.4% | nt | -6.4% | 1.0 | nt
COC(=O)CCC(=O)Nc1cccc([N+](=O)[O-])c1 | -8.3 | 2.5% | -4.3% | 11.7µM* | 2.0 | 14.0%
COc1ccc(CCNc2oc(COc3ccccc3F)nc2C#N)cc1OC | 16.1 | -14.3% | -2.3% | 157.3% | 2.5 | ?
O=C(Cc1ccc([N+](=O)[O-])cc1)N1N=C(c2ccncc2)CC1(O)C(F)(F)F (configuration not stated) | -11.0 | 0.9% | 1.2% | 135.1% | 6.1 | -12.2%
COc1ccc(OC)c2[nH]c(=O)c(CCNC(=O)c3cc4ccccc4o3)cc12 | -8.0 | -6.6% | -4.6% | 5.22µM* | 1.0 | 8.28µM*
CCCCN(C(=O)c1cccc(S(=O)(=O)N(C)c2ccc(C)cc2)c1)c1c(N)n(CCCC)c(=O)[nH]c1=O | nt | 6.4% | -18.1% | ? | nt | 0.37µM*
N/C(Cc1ccc(Cl)cc1)=N\OC(=O)c1cccc2ccccc12 | 36.5 | -57.6% | 11.7% | ? | 23.2* | ?
Cc1ccc(S(=O)(=O)NNC(=O)C(O)(c2ccccc2C)c2ccccc2C)cc1 | -15.0 | 6.2% | -5.1% | 3.7% | 1.0 | -5.7%
CCCNC(=O)N1CCC(n2nccc2NC(=O)CCOc2ccccc2)CC1 | -3.5 | 3.7% | 22.5% | ? | -0.3 | 5.7%
CSc1cccc(NC(=O)c2cnn3ccccc23)c1 | 76.4* | -1.1% | 0.0% | 472.0% | 45.4* | 370.5%
O=C(NNC(=O)c1ccc[nH]1)Nc1cccc(C(F)(F)F)c1 | 72.0* | ? | 54.6% | 65.9% | 43.3* | 28.2%
COc1ccc2c(c1OC)C(=O)N1c3ccccc3COC21 (configuration not stated) | 80.2* | 5.2% | -1.8% | 25.7% | 41.2* | 138.8%
COc1ccc(/C=C(\C#N)C(=O)c2cccn2C)cc1 | -2.8 | 1.0% | -8.3% | 12.5% | -2.0 | -15.6%[0.00184 µM]
CCS(=O)(=O)n1nc(-c2ccc(C)cc2)nc1N | 8.8 | -3.5% | -13.9% | nt | 9.4* | 7.5%
O=C1c2ccccc2C(=O)N1CCCc1c[nH]c2ccc(Cl)cc12 | -8.4 | -15.7% | -5.9% | 37.0% | 14.4* | 29.7%
COc1ccc(C)cc1-n1c(SCC(=O)NCC2CCCO2)nc2c([nH]c3ccccc32)c1=O (configuration not stated) | -6.6 | 7.3% | -15.4% | ? | 0.2 | 9.28µM*
O=C(c1cccc(S(=O)(=O)N2CCc3ccccc3C2)c1)N1CCN(c2ccccc2)CC1 | 2.5 | 16.4% | 16.2%[2.32 µM] | ? | -4.6 | -8.3%
COc1ccccc1CNC(=O)c1cccnc1 | 31.8 | -1.0% | -3.9% | 11.7µM* | -3.0 | -0.7%
CN(C)C(=O)O/N=C(\N)COc1ccc(C(C)(C)C)cc1 | 31.1 | -7.3% | 11.2% | 11.7µM* | 29.8* | 6.57µM*
SMILES | Shiga inhibitor | SARS PLpro yeast | AMA1-RON2 inh | Pf growth 96h | CHX counter | Pf growth 48h
CCOC(=O)C1(CCc2ccccc2)CCN(C(=O)CCn2cnnn2)CC1 | 20.6 | -2.2% | -0.3% | 0.0% | 12.1* | 14.9%
C[C@@H]1CN([C@H](C)CO)C(=O)CCCn2nncc2CO[C@@H]1CN(C)C(=O)Nc1cccc2ccccc12 | nt | nt | 18.6% | nt | nt | nt
CCCCCC(C)N (configuration not stated) | nt | nt | nt | 12µM* | nt | ?
COc1ccccc1N1CCN(CCCNC(=O)C2CCCN(c3ncnc4c3nc3n4CCCCC3)C2)CC1 (configuration not stated) | 8.4 | 1.0% | -1.9% | ? | -2.7 | ?
NS(=O)(=O)c1ccc(N/C=C\C(=O)c2cccc3ccccc23)cc1 | 10.4 | -5.3% | -11.2% | ? | 21.4* | 3.4%
O=C(c1ccc(Cl)s1)N1CCc2ccccc21 | 81.6* | -6.2% | 4.8% | nt | 35.8* | 170.0%
CSC1=NC(C)(C)C=C(/C=C/c2ccc(Cl)cc2Cl)N1 | 32.9 | 0.8% | -4.1% | 11.7µM* | 14.9 | ?
CCC(C)(C(=O)NC1CCCCC1)N(Cc1ccco1)C(=O)CNC(=O)c1ccccc1 (configuration not stated) | 13.5 | -2.1% | -12.1% | 12.6% | 31.1* | ?
CC1C(O)=C(c2nc3ccccc3[nH]2)C(=N)N1c1ccccc1 (configuration not stated) | 128.1* | -0.2% | 52.8% | -21.2% | 24.2* | 75.4%
N#Cc1nc(-c2ccccc2F)oc1NCCc1ccccn1 | -3.8 | -7.6% | 28.3% | ? | 1.4 | 11.9%
Cc1cccc(NC(=O)c2cc3ccccc3o2)c1 | 94.6* | -53.0% | 17.6% | 496.5% | 50.0* | 330.5%
Cc1cc(NC(=O)c2cccc3ccccc23)cc(C)c1OCC(=O)N1CCOCC1 | -7.6 | 2.6% | 0.0% | 16.9% | 0.9 | nt
O=C(Nc1ccc2c(c1)OCO2)c1cc(C2CCCN(C(=O)CCc3ccccc3)C2)on1 (configuration not stated) | nt | nt | -5.7% | nt | nt | nt
CCOc1ccc2nc3sc(C(=O)N4CCN(C)CC4)c(N)c3cc2c1 | 62.6 | -5.1% | 25.8% | nt | 17.1* | ?
O=[N+]([O-])c1ccc(NN=Cc2ccccc2)nc1 | nt | nt | 54.7% | nt | nt | nt
CCc1nc(SCc2ccc([N+](=O)[O-])cc2)n[nH]1 | 76.0* | 15.1% | -6.4% | ? | 35.7* | 58.0%
CCN(Cc1ccncc1)C(=O)c1cc(COc2ccc(F)cc2Cl)on1 | -16.8 | -2.3% | 14.0% | ? | -3.2 | ?
O=C(CSc1ncccn1)NCc1ccccc1Cl | 68.1* | 3.2% | -0.6% | -0.2% | 49.5* | 106.7%
CCOC(=O)N1CCN(C(=O)c2ccc3ccccc3c2)CC1 | -7.2 | 1.7% | -10.0% | 0.4% | -2.6 | 10.1%
COc1ccc(Cn2c3nc4ccccc4nc3c3c(=O)n(Cc4ccco4)cnc32)cc1 | 32.5 | -3.3% | nt | 1.0% | 10.5 | 9.28µM*
CCOC(=O)Cc1csc(N/N=C/c2ccc(C(F)(F)F)cc2)n1 | 25.1 | 8.5% | 59.4% | 152.3% | 22.3* | 93.1%
COc1ccc(OC)c(NC(=O)C(CC(=O)O)NCc2ccco2)c1 (configuration not stated) | -15.9 | 4.4% | 32.9% | nt | -3.2 | 22.5%

Source: PubChem BioAssay (National Center for Advancing Translational Sciences (NCATS))
